{"source": "PubChem BioAssay (Tox21)", "note": "Records with an inconclusive call do not appear. Values without a mark were called inactive. Calls follow the shape of the dose curve; as a rule, active = well fitted activation curve with a large enough effect in the repeat runs; inconclusive = weak or mixed curves; inactive = flat fitted curve, though single readings scatter. % is scaled to controls: 0 for no effect and ±100 for the full control effect."}
{"assay": "A CellTox Green Cytotoxicity Assay to monitor cytotoxicity in HEK293 cells - 16 hour (AID 1224888); also: nearly all actives have a fitted effect of over 35% in size", "details": "CellTox Green fluorescence; series mostly up to 76.8 µM; activity change: at the top concentration", "source_text": "National Center for Advancing Translational Sciences [NCATS]\nNIH Chemical Genomics Center [NCGC]\nU.S. Environmental Protection Agency [EPA]\nNational Institutes of Environmental Health Sciences [NIEHS]\nNational Toxicology Program [NTP]\nCell-based models are critical for drug discovery. Determining the natural cytotoxic effects resulting from test compounds is an essential research activity. A CellTox Green Cytotoxicity Assay to monitor cytotoxicity in real time of continues cell culture during 40 hours of the compound treatment was used to screen Tox21 10K library compounds in Hek293 cells. CellTox Green Cytotoxicity Assay is a nonlytic, homogeneous, biofluorescent method to measure cytotoxicity in cell culture after experimental manipulation. The assay system uses a proprietary asymmetric cyanine dye that is excluded from viable cells but preferentially stains the dead cell's DNA. […] Viable cells produce no appreciable increases in fluorescence. Therefore, the fluorescence signal produced by the binding interaction with dead cell DNA is proportional to cytotoxicity.\nThe mixture of Hek293 cell suspension and reagents were dispensed at 600cells/6 ul/well in 1536-well tissue culture treated black solid bottom plates using a Multidrop dispenser. After the assay plates were incubated at a 37 C/5% CO2 incubator for 5 hours, 23 nL of compounds dissolved in DMSO, positive and negative controls was transferred to the assay plate by a pintool work station. The plates were incubated at 37 C for 40 hours. The fluorescence intensity were measured at 0h, 8h, 16h, 24h, 32h and 40h time points using ViewLux plate reader during compound treatment."}
{"smiles": "O=Cc1ccc(Cl)c([N+](=O)[O-])c1", "activity change": "-1.1%"}
{"smiles": "CCCCCCCCS", "activity change": "-1.74%"}
{"smiles": "N#CCCCC(C#N)CCC#N", "note": "(stereo not given)", "activity change": "2.81%"}
{"smiles": "OCC(O)c1ccccc1", "note": "(stereo not given)", "activity change": "21.7%"}
{"smiles": "Clc1cccc(C(c2ccc3nc[nH]c3c2)n2ccnc2)c1", "note": "(stereo not given)", "activity change": "4.2% [at 35.3 µM, hits give high values]"}
{"smiles": "CC(C(=O)O)c1ccc2c(c1)Cc1cccnc1O2", "note": "(stereo not given)", "activity change": "-18.8% [at 35.3 µM, hits give high values]"}
{"smiles": "CC(C)NC(=O)c1ccccc1N", "activity change": "-3.74%"}
{"smiles": "O=c1c2ccccc2oc2ccccc12", "activity change": "-2.55%"}
{"smiles": "C=CC(=O)OCCCCCCCCCC", "activity change": "15.2%"}
{"smiles": "C=CC(C)(O)CC/C=C(/C)CCC=C(C)C", "note": "(stereo not given)", "activity change": "0.167%"}
{"smiles": "CCC(C(=O)O)c1ccc(N2Cc3ccccc3C2=O)cc1", "note": "(stereo not given)", "activity change": "-1.71% [at 35.3 µM, hits give high values]"}
{"smiles": "OCCc1ccncc1", "activity change": "11.8%"}
{"smiles": "CC(C)Cc1nccs1", "activity change": "-7.6%"}
{"smiles": "Cc1c(N=C=O)cccc1N=C=O", "activity change": "-0.484%"}
{"smiles": "O=C(O)c1cc(C(=O)O)c(C(=O)O)cc1C(=O)O", "activity change": "-11.2%"}
{"smiles": "FC1(F)C(F)(F)C(F)(F)C2(F)C(F)(C1(F)F)C(F)(F)C(F)(F)C1(F)C(F)(F)C(F)(F)C(F)(F)C(F)(F)C12F", "note": "(stereo not given)", "activity change": "-5.09%"}
{"smiles": "C=Cc1ccc(C=C)cc1", "activity change": "-7.4%"}
{"smiles": "C=CC(O)CCCCC", "note": "(stereo not given)", "activity change": "-2.55%"}
{"smiles": "CCCOC(C)=O", "activity change": "-14.9%"}
{"smiles": "O=S(=O)(O)c1cc(Cl)c(Cl)cc1Cl", "activity change": "9.87%"}
{"smiles": "CCCCOC(=O)C(C)Oc1ccc(Oc2ccc(C(F)(F)F)cn2)cc1", "note": "(stereo not given)", "activity change": "0.305%"}
{"smiles": "C=CC(=O)NC(C)(C)C", "activity change": "-4.85%"}
{"smiles": "CCCCCCCCCCCCCCCCCCCl", "activity change": "11.7% [at 6.97 µM, hits give high values]"}
{"smiles": "O=C(c1ccco1)N1CCNCC1", "activity change": "5.66% [at 35.3 µM, hits give high values]"}
{"smiles": "C=C[Si](OCC)(OCC)OCC", "activity change": "-4.53%"}
{"smiles": "Oc1ccc(Oc2ccccc2)cc1", "activity change": "21.5%"}
{"smiles": "CC(C)Oc1ccccc1O", "activity change": "-2.29%"}
{"smiles": "C/C=C1\\[C@H]2C=C(C)C[C@]1(N)c1ccc(=O)[nH]c1C2", "activity change": "0.5% [at 35.3 µM, hits give high values]"}
{"smiles": "Nc1ccc(-c2ccc(F)cc2)cc1", "activity change": "-12%"}
{"smiles": "O=C(OCCCCCOC(=O)c1ccccc1)c1ccccc1", "activity change": "-8.64%"}
{"smiles": "O=C(OCCN1CCOCC1)c1cccnc1Nc1cccc(C(F)(F)F)c1", "activity change": "-19.4% [at 35.3 µM, hits give high values]"}
{"smiles": "CCCCCCCCCCCCN1CCOCC1", "activity change": "20.6%"}
{"smiles": "CCc1cnc(C(=O)O)c(C(=O)O)c1", "activity change": "-2.74%"}
{"smiles": "CC1(COc2ccc(CC3SC(=O)NC3=O)cc2)CCCCC1", "note": "(stereo not given)", "activity change": "21.5% [at 35.3 µM, hits give high values]"}
{"smiles": "Cc1c(Cl)cccc1[N+](=O)[O-]", "activity change": "-7.85%"}
{"smiles": "CC(=O)c1cccnc1", "activity change": "-2.39%"}
{"smiles": "CCC(=O)O[C@@H]1C[C@H]2CC[C@]1(C)C2(C)C", "activity change": "-5.48%"}
{"smiles": "S=c1[nH][nH]c(=S)s1", "activity change": "1.75%"}
{"smiles": "Nc1cccc2c(=O)[nH][nH]c(=O)c12", "activity change": "-7.8%"}
{"smiles": "CCCCCCCCNC", "activity change": "-5.19%"}
